Laboratory results: PubChem BioAssay AID2314 (National Center for Advancing Translational Sciences (NCATS), 2010)
About 37,000 (12%) of roughly 300,000 compounds were called active. The sample holds actives, similar compounds and a random draw of the others, so the mix is not that of the screen. Cut-off read from the data, not from the text of the source: active = max response mostly above about 13% (no sharp cut-off); inactive = mostly below about 14%.

experiment: Cycloheximide Counterscreen for Small Molecule Inhibitors of Shiga Toxin; settings: cell reporter, cycloheximide protein synthesis inhibition counterscreen; hits give high values; note: read at 38.3 µM for the half of the compounds with a filed dose; 0% is about no effect

Row | SMILES | max response
1 | COc1ccc(CNc2c(CO)cnc3c2cnn3C)cc1 | 8.91% (inactive)
2 | Cc1ccc(Cc2cnc(NC(=O)/C(C#N)=C/c3ccc(-c4cccc([N+](=O)[O-])c4)o3)s2)cc1 | -0.479% (inactive)
3 | COC(=O)c1ccc(CN2CCCC(C(=O)Nc3cccc(-n4cnnn4)c3)C2)cc1 (configuration not stated) | -1.47% (inactive)
4 | CCCCCCC12CCC(C(=O)O)(CC1)CC2 | -3.19% (inactive)
5 | CCCn1nc(C(=O)Nc2ccc3nc(C)sc3c2)c2ccccc2c1=O | 2.94% (inactive)
6 | Cc1nc2nc(SCC(=O)c3ccccc3)[nH]c2cc1Br | 1.25% (inactive)
7 | Cc1ccc(NC(=O)NCC(c2cccnc2)N2CCOCC2)cc1 (configuration not stated) | -4.08% (inactive)
8 | Cc1ccc(CN(Cc2cccnc2)C(=S)Nc2cccc(Cl)c2C)cc1 | 9.59% (inactive)
9 | CO/N=C(\N)c1ccc([N+](=O)[O-])cc1 | 0.264% (inactive)
10 | Cc1ccc(S(=O)(=O)N(C)CC(=O)NC2CCCC2)cc1 | -2.07% (inactive)
11 | CCc1ccc(N(C(=O)c2csnn2)C(C(=O)NC2CCCCC2)c2cccnc2)cc1 (configuration not stated) | 6.38% (inactive)
12 | Cc1nnc(Sc2nc3c(c(=O)[nH]c(=O)n3C)n2Cc2ccccc2)s1 | -5.79% (inactive)
13 | C=CCNC(=O)c1ccccc1SCc1c(C)noc1C | -1.93% (inactive)
14 | S=C(NCCCc1cnc[nH]1)NCCCN(Cc1ccc(Cl)c(Cl)c1)c1ccc(Br)cn1 | -1.98% (inactive)
15 | Cc1ccc(Cn2c(C)nc3c(c2=O)c2nc4ccccc4nc2n3Cc2ccco2)cc1 | 15.8% (active)
16 | CC(=O)C(C)n1cnc2scc(-c3ccc(C)cc3)c2c1=O (configuration not stated) | 1.16% (inactive)
17 | N#C/C(=C(/O)COc1cccc2ccccc12)c1nc2ccccc2[nH]1 | 2.08% (inactive)
18 | COC(=O)c1ccc(/C=N/N2C(C)CCCC2C)cc1 (configuration not stated) | 32.3% (active)
19 | CCc1ccc2oc(-c3ccc(N)cc3)nc2c1 | 38.2% (active)
20 | NS(=O)(=O)c1cc(C(=O)NCCOc2ccccc2)c(Cl)cc1Cl | -1.96% (inactive)
21 | Cc1ccc(NC(=O)Nc2cccnc2)cc1 | 24.6% (active)

Row | SMILES | max response
22 | CCn1c(CC(=O)Nc2ccccc2)nnc1SCC(=O)N1CCOCC1 | -2.97% (inactive)
23 | O=C(Cc1ccc(Cl)cc1)NC1CCS(=O)(=O)C1 (configuration not stated) | -0.92% (inactive)
24 | CS(=O)(=O)c1ccc(Cl)c(NC(=O)Nc2ccccc2)c1 | -1.05% (inactive)
25 | C#CCN1C(=O)C(O)(CC(=O)c2cc(OC)ccc2OC)c2ccccc21 (configuration not stated) | -0.954% (inactive)
26 | O=C(CN1CCOC1=O)N1CCCC(Nc2ccc(F)c(F)c2)C1 (configuration not stated) | 23.5% (active)
27 | Cn1c(CNC(=O)c2ccco2)nnc1SCC(=O)N1CCN(c2ccccc2)CC1 | -0.554% (inactive)
28 | CCN(CC(=O)N1CCCC1)S(=O)(=O)c1ccc(F)cc1 | -0.599% (inactive)
29 | NC(=S)N/N=C/c1coc2cc(Cl)ccc2c1=O | -4.85% (inactive)
30 | O=C(CNC(=O)c1ccccc1F)c1ccc(Br)cc1 | 57.7% (active)
31 | COc1cccc(-c2cc(C(=O)N3CCN(c4ccccc4OC)CC3)no2)c1 | 7.23% (inactive)
32 | O=C(Cc1ccccc1)NCc1ccc(F)cc1 | 42.5% (active)
33 | Fc1ccc(Cl)cc1-c1nc(Nc2ccncc2)c2nccnc2n1 | 1.12% (inactive)
34 | CCC(C)N1C(=O)S/C(=C/c2ccc(Sc3nc4ccccc4[nH]3)o2)C1=O (configuration not stated) | 8.57% (inactive)
35 | Cc1ccc(OCc2n[nH]c(=S)n2-c2ccccc2)cc1 | -8.01% (inactive)
36 | CCOc1ccc(/C=C2\SC(=S)N(NC(=O)c3ccncc3)C2=O)cc1OC | -1.69% (inactive)
37 | Cc1ccc2c(C)c(C(=O)N(C)Cc3ccncn3)oc2c1C | -3.14% (inactive)
38 | CSc1ccc(C#N)cc1NC(=O)c1ccc(Cl)cc1 | 6.79% (inactive)
39 | COc1ccc(NC(=O)NN2CCN(C)CC2)c(OC)c1 | 0.309% (inactive)
40 | CSc1nnc(C2CCCN(CC(=O)Nc3ccccc3N3CCOCC3)C2)n1C(C)C (configuration not stated) | -6.84% (inactive)
41 | Cc1ccc(C)c(NC(=S)NCC(c2cccnc2)N2CCOCC2)c1 (configuration not stated) | -3.15% (inactive)
42 | Cc1cccc(OCC(=O)NCC(=O)N/N=C/c2ccc(N(C)C)cc2)c1 | 1.69% (inactive)

Row | SMILES | max response
43 | Cc1ccc(NC(=O)CN2CCc3ccccc3C2)cc1C | 18% (inactive)
44 | COc1ccc(C2=NS(=O)(=O)N(C)C(C(=O)N3CCCCC3)=C2)cc1 | 0.248% (inactive)
45 | CCOC(=O)C1=C(O)CSC1=Nc1cccc(Cl)c1 | -2.53% (inactive)
46 | Cc1ccccc1CN1C[C@@H]2C[C@@H](c3cn(C)nc3-c3ccccc3)N3CCC[C@@]23C1=O | -1.2% (inactive)
47 | O=C(NCCc1ccccn1)c1ccc(COc2ccccc2)o1 | 28.1% (active)
48 | O=S(O)S(=O)(=O)O | -2.81% (inactive)
49 | COC(=O)c1sc2ncccc2c1OCc1ccc(Cl)cc1Cl | 4.4% (inactive)
50 | CC(=O)Nc1ccc(-c2nc3ccccc3o2)cc1 | 35.3% (active)
51 | COc1ccc(C(C(O)C(=O)c2c[nH]c3ccccc23)N2CCN(c3ccccc3)CC2)cc1 (configuration not stated) | 11.6% (active)
52 | CCCCOC(=O)CCCc1ccc([N+](=O)[O-])cc1[N+](=O)[O-] | -1.18% (inactive)
53 | CCCC(C(=O)n1nc(C)cc1C)C(NS(=O)(=O)c1ccc(C)cc1)c1ccccc1 (configuration not stated) | 8.08% (inactive)
54 | COc1ccc(S(=O)(=O)NCCOc2ccccc2)cc1F | -4.53% (inactive)
55 | Fc1ccc(-n2c(Cc3ccccc3)nnc2SCc2nc(-c3ccc(Cl)cc3)no2)cc1 | -3.26% (inactive)
56 | COc1ccccc1NC(=O)CN(c1ccccc1OC)S(=O)(=O)c1ccccc1 | -1.65% (inactive)
57 | CCC1(CC)NC(=O)N(CC(=O)OCC(=O)NC(=O)c2ccccc2)C1=O | -1.66% (inactive)
58 | Cc1ccccc1-n1c(C)cc(/C=C2\NC(=O)NC2=O)c1C | 52% (active)
59 | Cc1ccc(NC(=O)Nc2ccccc2)c(Br)c1 | 64.5% (active)
60 | O=c1[nH]c2ccccc2n2c(-c3ccccc3)nnc12 | -2.01% (inactive)
61 | Cc1cc(C)cc(NC(=O)C2CCCN2S(=O)(=O)c2cccc3cccnc23)c1 (configuration not stated) | 0.222% (inactive)
62 | c1ccc(-c2cn3cccnc3n2)cc1 | 15.7% (active)
